MEKK2 WT-MEK5 = raises or lowers MEK5 binding to wildtype human MEKK2 PB1 domain; Q9Y2U5; binding response (% of control), % at 10 µM; bead flow cytometry, Alexa488-MEK5 binding to MEKK2 WT; actives lie on both sides; 290,000 compounds, 1.1% hits; AID 1531; in the data active = binding response below about 67% or above about 130%
MEKK2 mut-MEK5 = signal of MEK5 binding to mutant human MEKK2 PB1 domain. bead flow cytometry, Alexa488-MEK5 binding to MEKK2 mutant. percent response, % at 10 µM. 290,000 compounds, 0.35% hits; in the data active = percent response above about 24%, passing the limit was not always enough
MEKK3 PB1 HTS = MEKK3-MEK5 PB1 interaction, increase or decrease; Q99759; bead-based flow cytometry, Alexa488-MEK5 binding to MEKK3; actives lie on both sides; 0 = blocked by unlabeled MEK5, 100 = vehicle; 290,000 compounds, 1.4% hits; binding response (% of control), % at 10 µM;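 active = binding response more than 3 SD above or below the average of its plate-row segment, actives on both sides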;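 note: Alexa488 bead fluorescence after subtracting the streptavidin-only scavenger bead signal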
Target sequence (Q99759 whole entry, looked up): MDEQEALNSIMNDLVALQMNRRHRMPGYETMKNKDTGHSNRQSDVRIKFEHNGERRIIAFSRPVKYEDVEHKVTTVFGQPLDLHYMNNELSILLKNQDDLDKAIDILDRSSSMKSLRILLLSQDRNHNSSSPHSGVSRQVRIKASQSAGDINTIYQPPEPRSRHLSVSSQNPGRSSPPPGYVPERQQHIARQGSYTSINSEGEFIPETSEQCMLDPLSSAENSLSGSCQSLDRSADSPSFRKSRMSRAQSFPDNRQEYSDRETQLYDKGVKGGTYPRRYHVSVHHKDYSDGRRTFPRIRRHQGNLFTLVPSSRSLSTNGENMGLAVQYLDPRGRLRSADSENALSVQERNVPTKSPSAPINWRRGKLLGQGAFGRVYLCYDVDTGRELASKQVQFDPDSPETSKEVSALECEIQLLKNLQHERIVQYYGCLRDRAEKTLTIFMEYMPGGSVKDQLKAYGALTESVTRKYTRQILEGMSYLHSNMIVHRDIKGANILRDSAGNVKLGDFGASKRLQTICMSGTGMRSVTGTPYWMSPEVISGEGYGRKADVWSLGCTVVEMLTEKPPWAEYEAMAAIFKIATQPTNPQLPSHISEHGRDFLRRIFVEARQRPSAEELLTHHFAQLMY
GRK2 aptamer HTS = blocks RNA aptamer binding to human GRK2 | P25098 | bead flow cytometry, FAM-aptamer displacement from GRK2 | inhibition of aptamer binding, % at 10 µM | 330,000 compounds, 0.59% hits | AID 488847;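 active = inhibition of aptamer binding above 40%, roughly 3 SD of noise, on plates passing a quality check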;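 note: median bead fluorescence of bound FAM aptamer so fluorescent compounds give negative values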
MEKK2wt confirm = raises or lowers MEK5 binding to wildtype human MEKK2, retest; shares compounds with MEKK3 PB1 HTS; bead flow cytometry, Alexa488-MEK5 binding to MEKK2 WT; actives lie on both sides; binding response (% of control), % at 10 µM; 5,900 compounds, 2.4% hits; AID 1892; in the data active = binding response below about 16% or above about 210%; inactive = in between
MEKK2mut confirm = signal of MEK5 binding to mutant human MEKK2, retest; shares compounds with MEKK3 PB1 HTS; bead flow cytometry, Alexa488-MEK5 binding to MEKK2 mutant; percent response, % at 10 µM; 5,900 compounds, 2% hits; AID 1893; in the data active = percent response mostly above about 71%, no sharp cut-off; inactive = mostly below about 38%;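 note: higher means compound restores mutant binding toward wildtype level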
MEKK3-MEK5 inh = MEKK3-MEK5 PB1 inhibition, single concentration confirmation | shares compounds with MEKK3 PB1 HTS | bead flow cytometry, Alexa488-MEK5 binding to MEKK3; stronger effect = lower value | binding response (% of control), % at 10 µM | 5,900 compounds, 1.8% hits | AID 1894;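 active = binding response below 72% of control, or above a set upper limit, though filed actives all read lower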;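 note: 100% = DMSO only wells and 0% = binding blocked by excess unlabeled MEK5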
Numbers without * were called inactive; [ ] = remark or other dose. Sampled rows, rich in hits. Any-hit rate of the full collection: about 2.5%.

For CC(C)c1ccc(NC(=O)C2C3C=CC(CC3)C2C(=O)O)cc1 (stereo not drawn) the results were GRK2 aptamer HTS 0.
Screening S=C(NCCCN1CCOCC1)N1CCN(c2nc(-c3ccc(Cl)cc3)cs2)CC1 returned MEKK2 WT-MEK5 163*, MEKK2 mut-MEK5 47, MEKK3 PB1 HTS 109, GRK2 aptamer HTS 0, MEKK2wt confirm 169, MEKK2mut confirm 43 and MEKK3-MEK5 inh 112.
For CCOc1ccc(C=NNC(=O)c2ccc(-n3cnnn3)cc2)cc1 the results were GRK2 aptamer HTS 0.
OCc1nnc2c3ccccc3c(-c3ccccc3)nn12 was read as MEKK2 WT-MEK5 118, MEKK2 mut-MEK5 10, MEKK3 PB1 HTS 122*, GRK2 aptamer HTS 0, MEKK2wt confirm 106, MEKK2mut confirm 8 and MEKK3-MEK5 inh 103.
Screening Cc1ccc(NC(=O)c2ccc(S(=O)(=O)N3CCCC3)cc2)nc1 returned GRK2 aptamer HTS 0.
For CCN(CC)S(=O)(=O)c1ccc2c(c1)nc(SCC(=O)N(C)C1CCS(=O)(=O)C1)n2CC (stereo not drawn) the results were GRK2 aptamer HTS 1.
Screening CC(Sc1nc2ccccc2o1)C(=O)O (stereo not drawn) returned MEKK2 WT-MEK5 -39*[inhibitor], MEKK2 mut-MEK5 -21, MEKK3 PB1 HTS -3.0*[inhibitor], GRK2 aptamer HTS 0, MEKK2wt confirm 103, MEKK2mut confirm 3 and MEKK3-MEK5 inh 104.
For CN1CCN(CC(O)COc2ccc(C34CC5CC(CC(C5)C3)C4)cc2)CC1 (stereo not drawn) the results were MEKK2 WT-MEK5 235*, MEKK2 mut-MEK5 56*, MEKK3 PB1 HTS 116, MEKK2wt confirm 201, MEKK2mut confirm 81* and MEKK3-MEK5 inh 117.
CCOC(=O)c1c(C)[nH]c(C)c1C(=O)COC(=O)[C@@H](NC(=O)c1ccco1)C(C)C was read as GRK2 aptamer HTS 0.
O=C1Nc2ccccc2N(O)N1c1ccc(Cl)cc1 was read as MEKK2 WT-MEK5 94, MEKK2 mut-MEK5 -3, MEKK3 PB1 HTS 100 and GRK2 aptamer HTS 0.
For Cc1csc(N2CCN(c3cc4c(cc3Cl)nc(-c3ccncc3)n4CCCN3CCCC3)CC2)n1 the results were MEKK2 WT-MEK5 147*, MEKK2 mut-MEK5 22, MEKK3 PB1 HTS 102, GRK2 aptamer HTS 0, MEKK2wt confirm 164, MEKK2mut confirm 51 and MEKK3-MEK5 inh 107.
For C#CCOCCOCCOCCNc1nc(N2CCN(C(=O)[C@H](CCCCN)n3cc([C@@H](N)CO)nn3)CC2)nc(N2CCN(C(=O)[C@H](Cc3cc4ccccc4[nH]3)n3cc([C@@H](N)Cc4ccc(O)cc4)nn3)CC2)n1 the results were MEKK2 WT-MEK5 190*, MEKK2 mut-MEK5 56*, MEKK3 PB1 HTS 108, GRK2 aptamer HTS 0, MEKK2wt confirm 183, MEKK2mut confirm 50 and MEKK3-MEK5 inh 115.
`CCOC(=O)c1c(NC(=O)c2cccs2)sc2c1CCCC2` gave MEKK2 WT-MEK5 -1.0*[inhibitor], MEKK2 mut-MEK5 -9, MEKK3 PB1 HTS 1.0*[inhibitor], GRK2 aptamer HTS 0, MEKK2wt confirm 98, MEKK2mut confirm 6 and MEKK3-MEK5 inh 98.
Screening O=C(NCC1CCCO1)c1ccc(COc2ccccc2)o1 (stereo not drawn) returned GRK2 aptamer HTS 0.
COc1ccc(/C=C(/NC(=O)c2ccccc2)C(=O)N/N=C/c2sccc2C)cc1 was read as MEKK2 WT-MEK5 105, MEKK2 mut-MEK5 1, MEKK3 PB1 HTS 133*, GRK2 aptamer HTS 1, MEKK2wt confirm 94, MEKK2mut confirm -6 and MEKK3-MEK5 inh 98.
Screening Cc1ccc(S(=O)(=O)Nc2cc(C)on2)cc1 returned MEKK2 WT-MEK5 102, MEKK2 mut-MEK5 -2, MEKK3 PB1 HTS 104 and GRK2 aptamer HTS 1.
Screening COc1cc(C(=O)N/C(=C\c2cn(C)c3ccccc23)C(=O)NCCCn2ccnc2)cc(OC)c1OC returned MEKK2 WT-MEK5 98, MEKK2 mut-MEK5 -7, MEKK3 PB1 HTS 94 and GRK2 aptamer HTS 1.
Screening CC1(C)Cc2c(c(-c3ccco3)nc3sc4c(NCCCO)ncnc4c23)CO1 returned MEKK2 WT-MEK5 67, MEKK2 mut-MEK5 -37, MEKK3 PB1 HTS 66 and GRK2 aptamer HTS 0.
`CC1CCCN(C(=O)CN2C(=O)c3ccccc3C2=O)C1` (stereo not drawn) gave MEKK2 WT-MEK5 13*[inhibitor], MEKK2 mut-MEK5 -35, MEKK3 PB1 HTS 29*[inhibitor], GRK2 aptamer HTS 4, MEKK2wt confirm 95, MEKK2mut confirm 10 and MEKK3-MEK5 inh 103.
CCOC(=O)c1cnc2cc(Cl)c(OC)cc2c1NCC1CCCO1 (stereo not drawn) was read as MEKK2 WT-MEK5 136*, MEKK2 mut-MEK5 13, MEKK3 PB1 HTS 115, GRK2 aptamer HTS 0, MEKK2wt confirm 104, MEKK2mut confirm -1 and MEKK3-MEK5 inh 106.
CCOC(=O)c1ccc(NC(=S)N(CCCN2CCCC(C)C2)Cc2cccs2)cc1 (stereo not drawn) was read as MEKK2 WT-MEK5 142*, MEKK2 mut-MEK5 13, MEKK3 PB1 HTS 103, GRK2 aptamer HTS 0, MEKK2wt confirm 119, MEKK2mut confirm 6 and MEKK3-MEK5 inh 100.
Cc1ccc(-c2nn(-c3ccccc3)cc2C2CC(c3ccccc3)=NN2C(=O)CCC(=O)O)cc1 (stereo not drawn) was read as MEKK2 WT-MEK5 91, MEKK2 mut-MEK5 -2, MEKK3 PB1 HTS 93 and GRK2 aptamer HTS 1.
Screening Cc1cccc(C)c1NC(=O)CN(C)C(=O)CCc1nc2sc3c(c2c(=O)[nH]1)CCCC3 returned GRK2 aptamer HTS 3.
Screening Cc1cc(O)ccc1C1(c2ccc(O)cc2C)OC(=O)c2ccccc21 returned MEKK2 WT-MEK5 101, MEKK2 mut-MEK5 -3, MEKK3 PB1 HTS 109 and GRK2 aptamer HTS 0.
Cc1ccc2c(=O)n3c(nc2c1)C(Cc1ccc(O)cc1)NC(=O)c1ccc(Cl)cc1-3 (stereo not drawn) was read as GRK2 aptamer HTS 3.
Screening Cc1ccnc(NS(=O)(=O)c2ccc(NC(=O)c3ccc(Br)o3)cc2)n1 returned MEKK2 WT-MEK5 118, MEKK2 mut-MEK5 1, MEKK3 PB1 HTS 130*, GRK2 aptamer HTS 0, MEKK2wt confirm 97, MEKK2mut confirm -9 and MEKK3-MEK5 inh 97.
`CNC(=S)N/N=C/c1ccccc1Cl` gave MEKK2 WT-MEK5 108, MEKK2 mut-MEK5 0, MEKK3 PB1 HTS 142*, GRK2 aptamer HTS 0, MEKK2wt confirm 102, MEKK2mut confirm -1 and MEKK3-MEK5 inh 102.

Bioassay records (PubChem BioAssay)
